Screens from PubChem.
This excerpt belongs to a sample that is enriched for hits.
Giardia FBPA inh: inhibitors of Giardia lamblia fructose-1,6-bisphosphate aldolase; A8B2U2; purified Giardia FBPA; Potency, µM (titrated, usually from 59.6 µM), for inactives: at the highest dose activity, negative = inhibition, hits mostly inhibitors; 0.71% of 290,000 active; also: potency is read from the fitted curve at half-maximal effect; % is scaled to controls: 0 for no effect and ±100 for the full control effect; nearly all actives have a fitted effect of over 55% in size
Target sequence (A8B2U2 whole entry, looked up): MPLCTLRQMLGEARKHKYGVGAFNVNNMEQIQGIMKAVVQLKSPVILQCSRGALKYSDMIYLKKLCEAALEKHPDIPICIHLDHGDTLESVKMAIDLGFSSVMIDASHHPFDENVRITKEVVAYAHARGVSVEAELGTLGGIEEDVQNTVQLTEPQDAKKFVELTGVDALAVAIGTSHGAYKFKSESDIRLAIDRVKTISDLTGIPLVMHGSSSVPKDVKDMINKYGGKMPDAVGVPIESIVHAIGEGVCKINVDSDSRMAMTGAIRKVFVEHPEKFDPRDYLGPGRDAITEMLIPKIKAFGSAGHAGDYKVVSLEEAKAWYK
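40 nM FBPA preincubated 10 min at RT with compound (up to 57.5 uM final), then substrate plus GAPDH/TPI/NAD/arsenate coupling and diaphorase/resazurin added. Fluorescence read after 20 min at RT, 525/598 nm.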
Shiga toxin inh: Shiga toxin inhibition | inhibition, % at 38.7 µM | 9.2% of 290,000 active | Vero cells, Shiga toxin protein synthesis inhibition reporter; in the data active = inhibition mostly above about 28%, no sharp cut-off; inactive = mostly below about 43%; also: 0% is about no effect
TbPYK inhibitor: inhibitors of Trypanosoma brucei pyruvate kinase | Potency, µM (highest dose often 76.8 µM), inactives show at the top dose activity, negative = inhibition, actives largely listed as inhibitors | AID 624173 | Q57TT1 | 0.12% of 410,000 active | TbPYK enzyme, Kinase-Glo Plus ATP luminescence, 45 min; also: potency is read from the fitted curve at half-maximal effect; % is scaled to controls: 0 for no effect and ±100 for the full control effect; nearly all actives have a fitted effect of over 50% in size
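Quantitative HTS: titrated library compounds versus trypanosomal pyruvate kinase in TEA buffer (pH 7.2) containing KCl, MgCl2, BSA and Tween-20. Reactions were initiated with ADP, 130 uM final. Kinase-Glo Plus luminescence was read after 45 min at RT.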
LmPK inhibitor: LmPK (Leishmania mexicana) enzyme inhibition | 0.37% of 290,000 active | Potency, µM (series often up to 57.5 µM), without a hit: top-dose activity change, negative = inhibition, actives largely listed as inhibitors | AID 1721 | purified LmPK, Kinase-Glo ATP luminescence, 1 h; also: potency is read from the fitted curve at half-maximal effect; % is scaled to controls: 0 for no effect and ±100 for the full control effect
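Purified LmPK (0.1 nM) converted ADP (0.1 mM) to ATP with PEP (0.5 mM) in imidazole buffer pH 7.2 with KCl and MgCl2, 1 h at room temperature. ATP was read by Kinase-Glo luminescence; data normalized to uninhibited and no-enzyme controls.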
CHX counter: counter-screen hit for Shiga toxin inhibitors, cycloheximide; cell reporter, cycloheximide protein synthesis inhibition counterscreen; max response, %; 12% of 300,000 active; AID 2314; in the data active = max response mostly above about 13%, no sharp cut-off; inactive = mostly below about 14%; also: read at 38.3 µM for the half of the compounds with a filed dose; 0% is about no effect
Sm TGR inh: inhibitors of Schistosoma mansoni thioredoxin glutathione reductase; Q962Y6; 3% of 360,000 active; Potency, µM (top dose mostly 114 µM), for inactives: at the highest dose activity change, negative = inhibition, actives largely listed as inhibitors; purified TGR, DTNB reduction, TNB absorbance 405 nm; also: potency is read from the fitted curve at half-maximal effect; % is scaled to controls: 0 for no effect and ±100 for the full control effect; nearly all actives have a fitted effect of over 60% in size
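TGR 20 nM + NADPH 100 uM (dispensed conc.), cpd preinc 15 min RT; start with NADPH (500 uM addition) then DTNB (15 mM addition). Kinetic TNB absorbance, 405 nm filter. Four-parameter Hill fit across titration.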
The depositor's hits bear a star; i = inactive; ? = inconclusive; . = no result shown; [ ] = another dose, or the depositor's remark. Unless noted, calls follow the shape of the dose curve; as a rule, active = well fitted curve in the direction sought with a large enough effect; inconclusive = small, poorly fitted or top-dose-only effect, or another doubt; inactive = no such curve, though single readings can be large; an effect the other way counts as inactive or inconclusive.

SMILES	Giardia FBPA inh	Shiga toxin inh	TbPYK inhibitor	LmPK inhibitor	CHX counter	Sm TGR inh
CC1CCC/C(=N\NS(=O)(=O)c2ccccc2)C1 (centres undefined)	0%	7	1%	1%	1	?
CC1=C(C(=O)Nc2ccccc2)C(C(C)C)n2nc(SCc3ccccc3C)nc2N1 (centres undefined)	.	.	-1%	.	.	3%
C/C(=N\NC(=S)NCc1ccccc1)c1ccc(C(C)(C)C)cc1	-1%	-7	-18%	-5%	12*	-16%
CC1(C(=O)O)CCCC2(C)c3cc(O)ccc3CCC12 (centres undefined)	.	.	-1%	.	.	.
CN(C)c1ccc(/C=N/N2CCN(c3ccccn3)CC2)cc1	1%	91*	-19%	?	34*	16%
CC(C)NC(=O)C1CCN(c2nc3ccccc3nc2C(F)(F)F)CC1	.	.	-9%	.	.	1%
CCOc1ccc(N2Cc3ccccc3C2)cc1	?	116	-2%	-23%	39*	56µM*
Cc1c(Cl)cccc1NC(=O)COC(=O)c1ccc(CN2CCCC2=O)cc1	.	.	-14%	.	.	-6%
COc1cc(NS(=O)(=O)c2cccc([N+](=O)[O-])c2)c2ncccc2c1	16µM*	-4	.	.	9	.
c1ccc2oc(SCc3cn4ccccc4n3)nc2c1	-11%	65*	-9%	-5%	52*	0%
OCCCNc1ccccc1	.	.	1%	.	.	.
CC(=O)c1cn(CCOc2ccccc2C)c2ccccc12	16%	13	-1%	-5%	-2	-5%
CSc1cccc(NC(=O)CN(c2cccc(C)c2)S(C)(=O)=O)c1	-1%	-5	.	8%	-4	1%
CCc1ccc(OCC(=O)N2CCc3ccccc32)cc1	-2%	96*	0%	0%	35*	8%
Cc1ccc(SCCC(=O)NC(C)(C)C)cc1	-1%	73*	-6%	4%	44*	-8%
COCC1CCN(Cc2nc(-c3ccc4c(c3)OCO4)no2)C1 (centres undefined)	0%	67*	0%	3%	39*	-13%
CCCN1CCC2(CC1)NC(C(=O)O)Cc1c2[nH]c2ccccc12 (centres undefined)	-1%	-3	-18%	0%	0	25µM*
O=c1c(C(c2ccc(Cl)cc2)c2c(O)nc3n(c2=O)CCS3)c(O)nc2n1CCS2	12%	-7	-8%	10%	3	-1%
CCCc1ccc(OCc2ccc(C(=O)OC)o2)c(OC)c1	-4%	146*	6%	-3%	76*	1%
CC(C)(C)c1ccc(OCCn2ccccc2=O)cc1	8%	93*	-1%	-4%	37*	-4%
COc1cc(NC(=O)CSc2nc(-c3ccco3)cc(C(F)(F)F)n2)cc(OC)c1OC	.	.	3%	.	.	8%
COc1ccc(C2/C=C\CN(S(=O)(=O)c3ccc(C)cc3)C(Cc3ccccc3)C(=O)N2Cc2ccc(F)cc2)cc1 (centres undefined)	-3%	-6	.	.	9	.
Cc1c(C(=O)NCc2cccnc2)sc2nc(-c3ccc(F)cc3)cn12	-1%	45*	-14%	4%	30*	4%
Cc1ccc(Nc2ncnc3sc(C)c(C)c23)cc1	-2%	79*	-1%	1%	24*	-15%
CC(C)(C)n1nnnc1C(c1cccnc1)N1CCN(c2ccccc2F)CC1 (centres undefined)	3%	-6	-8%	0%	-2	-24%
SMILES	Giardia FBPA inh	Shiga toxin inh	TbPYK inhibitor	LmPK inhibitor	CHX counter	Sm TGR inh
CC(=O)c1ccc(NC(=S)N2CCCCCC2)cc1	-3%	67*	4%	0%	21*	-8%
CC(=O)c1cn(CCCOc2ccccc2)c2ccccc12	-14%	21	0%	-3%	21*	-3%[57.1 µM]
CC(C)(C)C(=O)NC(=S)Nc1sc2c(c1C#N)CCCCC2	-17%	38	10%	-2%	19*	-5%
COc1cccc(NC(=O)Nc2cccnc2)c1	-5%	6	-2%	-4%	14*	8%
CCCCc1noc2c1/C(=N\O)CC(c1ccccc1)C2 (centres undefined)	9%	18	-2%	-2%	22*	-1%
Cn1c2ccccc2c2cc(C(=O)N3CCOCC3)sc21	-5%	94	4%	-1%	21*	22%
Cc1cc(-c2csc(NC(=O)c3ccc(=O)[nH]c3)n2)c(C)n1Cc1ccco1	?	10	-22%	0%	1	45µM*
